Laboratory results taken from PubChem BioAssay (Tox21).
Results filed as inconclusive are left out. A call without a number means that no potency is given here. Unmarked numbers belong to inactive results. Activity calls are given as the source filed them. Unless noted, calls come from the whole dose curve; as a rule, active = well fitted curve in the direction sought with a large enough effect in the repeat runs; inconclusive = weak or mixed curves; inactive = no such curve, though single readings can be large; an effect the other way counts as inactive or inconclusive.

Tests used:
[1] = qHTS assay to identify aromatase inhibitors - cell viability counter screen (AID 743084);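 note: cells stimulated with testosterone during compound exposure; nearly all actives have a fitted effect of over 55% in size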; note: potency is the fitted concentration of half-maximal effect
[2] = molecular target: Aryl hydrocarbon receptor (Homo sapiens) (UniProt P35869); assay: qHTS assay to identify small molecule that activate the aryl hydrocarbon receptor (AhR) signaling pathway (AID 743085); note: nearly all actives have a fitted effect of over 15% in size; note: potency is the fitted concentration of half-maximal effect;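 for activation: HG2L7.5c1 human HepG2 liver cells with stably integrated DRE-driven firefly reporter; series mostly up to about 70 µM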
Procedure, shortened: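 Luminescence (ONE-Glo) from a dioxin-responsive-element luciferase reporter in HG2L7.5c1 HepG2 cells after 24 hr compound exposure at 37C; viability measured by CellTiter-Fluor fluorescence beforehand.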

[3] = qHTS assay to identify small molecule that activate the aryl hydrocarbon receptor (AhR) signaling pathway - cell viability counter screen (AID 743086);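 note: HepG2 liver cells carrying the AhR DRE luciferase reporter; series mostly up to about 70 µM; nearly all actives have a fitted effect of over 45% in size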
Procedure, shortened: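 HepG2-AhR-luc (HG2L7.5c1) cells, 4000/well, were preincubated 5 h at 37C, exposed to compound in qHTS format for 24 hr at 37C, then given CellTiter-Fluor for 30 min; viability was read as fluorescence in the reporter wells.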

[4] = molecular target: Peroxisome proliferator-activated receptor gamma (Homo sapiens) (UniProt P37231); assay: qHTS assay to identify small molecule agonists of the peroxisome proliferator-activated receptor gamma (PPARg) signaling pathway (AID 743094; active = well fitted activation curve with a large enough effect in the signal ratio in the repeat runs, not every such curve was filed as active; the % refers to the signal ratio)
Procedure, shortened: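 Reporter activation was scored by fluorescence of cleaved LiveBLAzer B/G substrate (1 h, room temperature) in PPARg-bla HEK293H cells previously treated 17 h at 37C with DMSO-dissolved compounds.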

[5] = qHTS assay to identify small molecule antagonists of the peroxisome proliferator-activated receptor gamma (PPARg) signaling pathway - cell viability counter screen (AID 743194); note: nearly all actives have a fitted effect of over 55% in size
Procedure, shortened: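 PPARg-UAS-bla HEK293H cells were plated, rested 5 h at 37 C, then treated with compounds plus rosiglitazone (50 nM final) for 17 h at 37 C; viability was then read by CellTiter-Glo luminescence after 30 min at room temperature.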

[6] = qHTS assay for small molecule agonists of the antioxidant response element (ARE) signaling pathway (AID 743202; active = well fitted activation curve with a large enough effect in the signal ratio in the repeat runs, not every such curve was filed as active; the % refers to the signal ratio)
Procedure, shortened: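 Following a 16 h, 37 C exposure of reporter HepG2 cells (ARE-driven beta-lactamase, 2,000 cells/well) to compounds, FRET substrate was applied for 2 h at room temperature and fluorescence intensity recorded.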

[7] = qHTS assay for small molecule agonists of the antioxidant response element (ARE) signaling pathway - cell viability counter screen (AID 743203; calls by dose curve; note: nearly all actives have a fitted effect of over 55% in size)
Procedure, shortened: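 Viability counter screen: stably transfected ARE-bla HepG2 line, 16 hrs compound exposure at 37C/5% CO2, ATP-based CellTiter-Glo luminescence measured in the reporter wells.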

[8] = qHTS assay for small molecule activators of the heat shock response signaling pathway - cell viability counter screen (AID 743209); note: nearly all actives have a fitted effect of over 50% in size
Procedure, shortened: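 Viability of HSE-bla HeLa cells is measured with CellTiter-Glo in the wells already used for the reporter read. Compound exposure lasts 5 h at 37 C, and luminescence is read after 30 min at room temperature.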

[9] = qHTS assay for small molecule activators of the heat shock response signaling pathway (AID 743210; active = well fitted activation curve with a large enough effect in the signal ratio in the repeat runs, with a control signal flat, not every such curve was filed as active; the % refers to the signal ratio; note: series mostly up to about 63 µM)
Procedure, shortened: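 Heat shock element–beta-lactamase HeLa reporter cells; qHTS with compounds for 5 h at 37 C; detection by FRET substrate fluorescence after 2.5 h at RT.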

[10] = qHTS assay to identify small molecule agonists of the peroxisome proliferator-activated receptor delta (PPARd) signaling pathway - cell viability counter screen (AID 743211); note: nearly all actives have a fitted effect of over 55% in size
Procedure, shortened: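 Viability was measured as CellTiter-Glo luminescence (30 min, room temperature) in the same wells as the beta-lactamase readout. GeneBLAzer PPARd UAS-bla HEK293H cells received compound after 5 h plating and were incubated 17 h at 37 C.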

[11] = molecular target: Peroxisome proliferator-activated receptor delta (Homo sapiens) (UniProt Q03181); assay: qHTS assay to identify small molecule agonists of the peroxisome proliferator-activated receptor delta (PPARd) signaling pathway (AID 743212; calls by dose curve)
Procedure, shortened: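 Beta-lactamase reporter read by fluorescence (LiveBLAzer B/G FRET, 2 h, room temperature). Test agents, in DMSO, incubated at 37 C with PPARd-bla HEK293H cells.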

[12] = qHTS assay to identify small molecule antagonists of the peroxisome proliferator-activated receptor delta (PPARd) signaling pathway - cell viability counter screen (AID 743213); note: nearly all actives have a fitted effect of over 50% in size
Procedure, shortened: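 PPARd-bla HEK293H cells were treated with compounds plus agonist L165041 (300 nM final) for 17 h at 37 C. Viability was then read in the same wells by CellTiter-Glo luminescence after 30 min at room temperature.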

[13] = molecular target: Peroxisome proliferator-activated receptor delta (Homo sapiens) (UniProt Q03181); assay: qHTS assay to identify small molecule antagonists of the peroxisome proliferator-activated receptor delta (PPARd) signaling pathway (AID 743215; active = well fitted inhibition curve with a large enough effect in the signal ratio in the repeat runs, not every such curve was filed as active; the % refers to the signal ratio;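 note: cells stimulated with agonist L165041 at 300 nM final during compound exposure; series mostly up to about 62 µM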)
Procedure, shortened: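 Plated HEK293H PPARd-bla cells rested 5 h at 37 C and 5% CO2. Compound, then agonist L165041 at 300 nM final, was added; 17 h at 37 C followed. Substrate loading, 2 h room temperature, fluorescence measured.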

[14] = molecular target: Bile acid receptor (Homo sapiens) (UniProt Q96RI1); assay: qHTS assay to identify small molecule antagonists of the farnesoid-X-receptor (FXR) signaling pathway (AID 743217; active = well fitted inhibition curve with a large enough effect in the signal ratio in the repeat runs, not every such curve was filed as active; the % refers to the signal ratio; note: potency is the fitted concentration of half-maximal effect)
Procedure, shortened: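 Screen of the Tox21 10K library in quantitative HTS format using FXR-UAS-bla HEK 293T reporter cells. Agonist chenodeoxycholic acid, 50 uM final, added with compounds; 16 h incubation at 37 °C; beta-lactamase FRET fluorescence measured.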

[15] = qHTS assay to identify small molecule agonists of the farnesoid-X-receptor (FXR) signaling pathway - cell viability counter screen (AID 743218); note: nearly all actives have a fitted effect of over 45% in size; note: potency is the fitted concentration of half-maximal effect
Procedure, shortened: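 Viability of FXR-bla HEK 293T cells is measured by ATP-based CellTiter-Glo luminescence following 16 h compound treatment at 37 C and a prior 2 h room-temperature beta-lactamase substrate step.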

[16] = molecular target: Bile acid receptor (Homo sapiens) (UniProt Q96RI1); assay: qHTS assay to identify small molecule agonists of the farnesoid-X-receptor (FXR) signaling pathway (AID 743220; active = well fitted activation curve with a large enough effect in the signal ratio in the repeat runs, not every such curve was filed as active; the % refers to the signal ratio; note: potency is the fitted concentration of half-maximal effect)
Procedure, shortened: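 FXR-UAS-bla HEK 293T cells carrying a UAS-driven beta-lactamase reporter were plated for 5 h at 37C/5% CO2, then exposed to DMSO-dissolved Tox21 10K compounds for 16 h at 37C. A LiveBLAzer B/G FRET substrate was loaded for 2 h at room temperature before fluorescence reading.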

[17] = qHTS assay to identify small molecule antagonists of the farnesoid-X-receptor (FXR) signaling pathway - cell viability counter screen (AID 743221; active = well fitted cell-killing curve with a large enough effect in the repeat runs, not every such curve was filed as active; note: nearly all actives have a fitted effect of over 50% in size)
Procedure, shortened: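 Cytotoxicity counter screen run in the FXR-bla reporter wells: HEK 293T cells exposed to compound with 50 uM (final) chenodeoxycholic acid for 16 h, 37 C, then viability measured by CellTiter-Glo luminescence after 30 min, room temperature.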

[18] = molecular target: Vitamin D3 receptor (Homo sapiens) (UniProt P11473); assay: qHTS assay to identify small molecule antagonists of the vitamin D receptor (VDR) signaling pathway (AID 743223; active = well fitted inhibition curve with a large enough effect in the signal ratio in the repeat runs, not every such curve was filed as active; the % refers to the signal ratio)
Procedure, shortened: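 Antagonist mode: compound added to VDR-bla cells alongside agonist 1alpha,25-dihydroxyvitamin D3 (3 nM final), incubation 16 h at 37C. Read-out is LiveBLAzer FRET fluorescence, 2 h at room temperature.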

[19] = molecular target: Peroxisome proliferator-activated receptor gamma (Homo sapiens) (UniProt P37231); assay: qHTS assay to identify small molecule antagonists of the peroxisome proliferator-activated receptor gamma (PPARg) signaling pathway (AID 743191; calls by dose curve; note: series mostly up to about 63 µM; nearly all actives have a fitted effect of over 30% in size)
Procedure, shortened: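 GeneBLAzer PPARg UAS-bla HEK293H cells carrying a UAS-driven beta-lactamase reporter were plated at 3000 cells/well, preincubated 5 h at 37C, then given compound for 17 h at 37C; LiveBLAzer B/G FRET substrate was read after 1 h at room temperature.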

[20] = molecular target: Vitamin D3 receptor (Homo sapiens) (UniProt P11473); assay: qHTS assay to identify small molecule agonists of the vitamin D receptor (VDR) signaling pathway (AID 743222; calls by dose curve)
Procedure, shortened: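 Fluorescence from cleaved LiveBLAzer B/G FRET substrate served as readout. VDR-bla cells had been treated 16 h at 37C with test compounds in DMSO, following a 4 h settling period, and substrate was loaded for 2 h at RT.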

Chain of Peroxisome proliferator-activated receptor delta (Homo sapiens) (Q03181 whole entry, looked up): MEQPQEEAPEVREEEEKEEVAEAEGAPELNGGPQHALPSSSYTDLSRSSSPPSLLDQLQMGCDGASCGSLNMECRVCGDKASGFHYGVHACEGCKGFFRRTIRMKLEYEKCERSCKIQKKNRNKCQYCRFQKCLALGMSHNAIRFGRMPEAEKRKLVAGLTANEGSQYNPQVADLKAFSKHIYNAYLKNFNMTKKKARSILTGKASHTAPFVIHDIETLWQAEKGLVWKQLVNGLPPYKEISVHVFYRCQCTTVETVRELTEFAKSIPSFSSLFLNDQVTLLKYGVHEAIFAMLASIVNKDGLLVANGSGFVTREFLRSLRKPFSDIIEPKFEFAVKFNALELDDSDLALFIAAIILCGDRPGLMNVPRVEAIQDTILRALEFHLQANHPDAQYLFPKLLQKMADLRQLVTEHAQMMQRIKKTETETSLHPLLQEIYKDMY
Chain of Bile acid receptor (Homo sapiens) (Q96RI1 whole entry, looked up): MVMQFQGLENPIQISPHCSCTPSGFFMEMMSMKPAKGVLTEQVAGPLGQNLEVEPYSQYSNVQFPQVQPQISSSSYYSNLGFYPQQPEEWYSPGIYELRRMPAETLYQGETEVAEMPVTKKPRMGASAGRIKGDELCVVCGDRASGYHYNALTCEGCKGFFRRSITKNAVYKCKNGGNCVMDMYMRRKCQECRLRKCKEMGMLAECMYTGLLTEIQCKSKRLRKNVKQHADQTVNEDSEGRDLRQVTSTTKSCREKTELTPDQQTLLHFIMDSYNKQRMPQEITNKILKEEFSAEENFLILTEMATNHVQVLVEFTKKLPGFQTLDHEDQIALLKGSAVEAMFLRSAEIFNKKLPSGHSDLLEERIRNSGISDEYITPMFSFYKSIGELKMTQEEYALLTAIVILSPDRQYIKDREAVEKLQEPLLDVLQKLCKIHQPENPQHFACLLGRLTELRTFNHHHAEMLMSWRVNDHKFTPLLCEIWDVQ
Chain of Vitamin D3 receptor (Homo sapiens) (P11473 whole entry, looked up): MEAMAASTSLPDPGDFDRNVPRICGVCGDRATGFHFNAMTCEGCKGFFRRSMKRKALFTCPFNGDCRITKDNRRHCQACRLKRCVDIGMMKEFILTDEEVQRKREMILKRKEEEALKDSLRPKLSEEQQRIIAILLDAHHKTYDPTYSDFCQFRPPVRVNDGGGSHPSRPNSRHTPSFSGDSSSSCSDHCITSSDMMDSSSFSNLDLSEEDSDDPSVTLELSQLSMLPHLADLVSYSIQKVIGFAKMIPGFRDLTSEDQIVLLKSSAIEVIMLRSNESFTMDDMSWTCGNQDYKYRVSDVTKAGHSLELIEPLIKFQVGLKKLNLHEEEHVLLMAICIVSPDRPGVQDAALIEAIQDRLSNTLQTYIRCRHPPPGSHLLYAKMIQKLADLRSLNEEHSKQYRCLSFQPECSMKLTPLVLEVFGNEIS
Chain of Aryl hydrocarbon receptor (Homo sapiens) (P35869 whole entry, looked up): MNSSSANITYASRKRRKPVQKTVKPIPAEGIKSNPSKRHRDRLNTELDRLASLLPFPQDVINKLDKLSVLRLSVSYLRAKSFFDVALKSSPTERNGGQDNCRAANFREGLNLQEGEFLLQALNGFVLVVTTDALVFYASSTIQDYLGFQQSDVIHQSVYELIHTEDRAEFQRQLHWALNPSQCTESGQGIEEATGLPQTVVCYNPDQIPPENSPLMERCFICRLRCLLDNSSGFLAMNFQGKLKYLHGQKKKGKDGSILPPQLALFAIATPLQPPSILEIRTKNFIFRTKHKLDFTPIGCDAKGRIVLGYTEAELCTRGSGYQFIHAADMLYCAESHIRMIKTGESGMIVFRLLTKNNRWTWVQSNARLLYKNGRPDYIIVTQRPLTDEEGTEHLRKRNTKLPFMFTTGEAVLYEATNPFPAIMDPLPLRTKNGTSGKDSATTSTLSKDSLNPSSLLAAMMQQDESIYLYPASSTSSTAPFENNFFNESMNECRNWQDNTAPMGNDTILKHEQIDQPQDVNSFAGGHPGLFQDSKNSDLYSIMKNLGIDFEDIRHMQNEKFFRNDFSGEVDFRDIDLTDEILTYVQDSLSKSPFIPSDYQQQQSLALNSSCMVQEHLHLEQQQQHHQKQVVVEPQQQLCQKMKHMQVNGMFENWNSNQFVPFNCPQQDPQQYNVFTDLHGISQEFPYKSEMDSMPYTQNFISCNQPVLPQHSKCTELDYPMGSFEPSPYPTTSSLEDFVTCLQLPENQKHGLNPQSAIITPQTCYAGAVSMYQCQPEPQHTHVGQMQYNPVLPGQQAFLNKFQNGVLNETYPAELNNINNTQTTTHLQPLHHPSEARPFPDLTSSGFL
Chain of Peroxisome proliferator-activated receptor gamma (Homo sapiens) (P37231 whole entry, looked up): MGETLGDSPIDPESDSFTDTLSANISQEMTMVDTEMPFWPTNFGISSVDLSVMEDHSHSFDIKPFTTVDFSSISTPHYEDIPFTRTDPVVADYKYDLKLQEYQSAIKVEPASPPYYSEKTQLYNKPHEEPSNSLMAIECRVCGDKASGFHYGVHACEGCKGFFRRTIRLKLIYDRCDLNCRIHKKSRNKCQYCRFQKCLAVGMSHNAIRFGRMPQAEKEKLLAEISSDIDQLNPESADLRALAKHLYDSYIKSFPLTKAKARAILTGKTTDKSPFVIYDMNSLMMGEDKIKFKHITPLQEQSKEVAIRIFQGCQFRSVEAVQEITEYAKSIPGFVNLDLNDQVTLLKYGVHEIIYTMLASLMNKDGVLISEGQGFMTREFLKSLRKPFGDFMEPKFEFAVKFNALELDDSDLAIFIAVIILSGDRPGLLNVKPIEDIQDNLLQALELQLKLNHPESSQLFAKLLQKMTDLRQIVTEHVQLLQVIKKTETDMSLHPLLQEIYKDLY

| Compound | Potency [1] | Potency [2] | Potency [3] | Potency [4] | Potency [5] | Potency [6] | Potency [7] | Potency [8] | Potency [9] | Potency [10] | Potency [11] | Potency [12] | Potency [13] | Potency [14] | Potency [15] | Potency [16] | Potency [17] | outcome [18] | Potency [19] | Potency [20] |
| --- | --- | --- | --- | --- | --- | --- | --- | --- | --- | --- | --- | --- | --- | --- | --- | --- | --- | --- | --- | --- |
| C=C1[C@H]2CC[C@@H]3[C@H]2C(C)(C)CCC[C@]13C | inactive | inactive | inactive | inactive | inactive | inactive | inactive | inactive | inactive | inactive | inactive | inactive | inactive | inactive | inactive | inactive | inactive | – | – | – |
| CN1CCN(C(c2ccccc2)c2ccccc2)CC1 | inactive | inactive | inactive | inactive | inactive | inactive | inactive | inactive | inactive | inactive | inactive | inactive | inactive | – | inactive | – | inactive | inactive | – | – |
| C[C@H](CCC(=O)O)[C@H]1CC[C@H]2[C@@H]3CC[C@@H]4C[C@H](O)CC[C@]4(C)[C@H]3C[C@H](O)[C@]12C | inactive | inactive | inactive | inactive | – | – | inactive | – | inactive | – | – | – | – | – | – | 49.1 µM (active) | – | – | inactive | – |
| COc1ccc(-c2nc3ccc(C4=NNC(=O)CC4C)cc3[nH]2)cc1 (configuration not stated) | inactive | 11.9 µM (active) | inactive | inactive | inactive | inactive | inactive | inactive | inactive | – | inactive | – | – | 29.8 µM (active) | – | inactive | inactive | inactive | – | – |
| CCCCOC(=O)CCCCCCCC(=O)OCCCC | inactive | inactive | inactive | inactive | inactive | – | inactive | inactive | inactive | inactive | inactive | inactive | – | inactive | inactive | inactive | inactive | – | inactive | inactive |
| CCn1cc(C(=O)O)c(=O)c2cnc(N3CCNCC3)nc21 | inactive | inactive | inactive | inactive | inactive | – | inactive | inactive | inactive | – | – | inactive | – | inactive | inactive | inactive | inactive | – | inactive | – |
| CC(C)(C)OCC1CO1 (configuration not stated) | inactive | inactive | inactive | inactive | inactive | inactive | inactive | inactive | inactive | inactive | inactive | inactive | inactive | – | inactive | – | inactive | inactive | – | inactive |
| CCCCC(CC)CN1C(=O)C2C3C=CC(C3)C2C1=O (configuration not stated) | 54.5 µM (active) | inactive | inactive | inactive | inactive | inactive | inactive | inactive | inactive | – | inactive | – | inactive | – | – | – | – | – | – | inactive |
| CC(=O)c1ccc2c(c1)N(CCCN1CCC(CCO)CC1)c1ccccc1S2 | inactive | inactive | inactive | inactive | inactive | – | – | – | inactive | – | – | – | – | – | 29.8 µM (active) | – | – | – | inactive | – |
| NCC(=O)O | inactive | inactive | inactive | inactive | – | inactive | inactive | inactive | inactive | – | inactive | inactive | inactive | – | – | – | inactive | – | inactive | inactive |
